Structures are written as SMILES. This is part of a sample that, as a whole, favours compounds with a hit. Of some 83,000 tested, about 20% had one in any assay.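 Results are percent growth after 48 hours of single-concentration exposure. 100 means growth as in untreated cells, lower positive values show inhibition; negative values down to -100 show cell death.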 A number with no mark means an inactive call. Calls of active or inactive are those of the source. The calls were made as follows: active = growth percent below 10; inactive = the rest.

The test deals with UO-31 renal. Nature of the test: NCI-60 one-dose screen, 48 h (100 = growth as untreated, 0 = no growth, -100 = all killed). To be noted: 10 µM unless noted.
For the compound `COc1ccc2[nH]cc(-c3nc(-c4c[nH]c5ccncc45)cs3)c2c1`, the growth is 49%.

For `Oc1ccc(CN2CCC(N3CCCCC3)CC2)c2cccnc12`, the growth was 5.93% (active).

In the case of `CC(C)(C)c1cc(-c2nc3ccc(N4CCN(S(C)(=O)=O)CC4)cc3[nH]2)cc(C(C)(C)C)c1O`, the growth is 97%.

Take `COc1ccc2c(c1)c(-c1noc(C(=O)c3cn(C)c4ccc(Br)cc34)n1)cn2C`: the growth is 76.1%.

For `C[C@H](NC(=O)[C@@H](C)N)[C@H](Oc1ccc2c(cnn2-c2ccc(F)cc2)c1)c1ccc2c(c1)OCCO2`, the growth is 18.5%.

For the compound `C=C(C)[C@@H]1CC[C@]2(C(=O)O)CC[C@]3(C)[C@H](CC[C@@H]4[C@@]5(C)C[C@@H](Cc6cn(CCO[C@@H]7O[C@H](COC(C)=O)[C@H](OC(C)=O)[C@H](OC(C)=O)[C@H]7OC(C)=O)nn6)[C@H](O)C(C)(C)[C@@H]5CC[C@]43C)[C@@H]12`, the growth is 81.6%.

With `CCN(CC)CCOc1ccc(-c2c(-c3ccccc3)c(=O)oc3ccccc23)cc1`, the growth was 61.5%.

For the compound `COc1ccc2c(O)c(/C=C3\N=Nc4ccccc43)oc2c1C[C@@H]1CCNC[C@H]1F`, the growth is 50.5%.

`COc1cc(OC)cc(C2=C3CC[C@@H]4[C@H](CC[C@]5(C)C(=O)CC[C@@H]45)C3=CC3C(O)c4cccnc4N4C(=O)COC234)c1` (stereo partly drawn): the growth was 86.2%.

For the compound `CC(=O)N1N=C(c2ccc(Nc3nc(Nc4ccc(Cl)cc4)nc(Nc4ccc(Cl)cc4)n3)cc2)CC1c1ccco1` (stereo not drawn), the growth was 85.6%.

Consider `CCS/C(Nc1ccccc1)=C(\C#N)C(=O)N/N=C/c1ccc(Cl)cc1Cl`, for which the growth is 41.9%.

Consider `CCOC(=O)C(=Cc1cccc(Cl)c1)C(=O)OCC`, for which the growth was -56.2% (active).

For `CN[C@]12CC3(C=CC(=O)C=C3)O[C@@]1(Cc1ccc(OC)cc1)N(C)C(=O)N2`, the growth is 48.7%.

These data come from PubChem BioAssay (NCI).
